From PubChem BioAssay AID1498 (National Center for Advancing Translational Sciences (NCATS), 2009)
Results filed as inconclusive are left out. Calls of active or inactive are those of the source. Calls follow the shape of the full dose curve.

assay: Confirmation Concentration-Response Assay for Modulators of Lamin A Splicing; details: HeLa lamin A splicing GFP/RFP minigene, Acumen, 48 h; RFP activity: RFP channel at top concentration, at 46.1 µM; ratio activity: GFP/RFP ratio at top concentration, at 46.1 µM; series mostly up to 46.1 µM; GFP activity change, negative = decrease: at the top concentration
Text: NCGC Assay Overview: Hutchinson-Gilford Progeria Syndrome (HGPS) is a pediatric premature aging disease caused by a spontaneous mutation in the lamin A/C (LMNA) gene. The mutation activates a cryptic splice site in the LMNA pre-mRNA which results in production of a pre-lamin A protein that cannot be processed properly. The mutant protein accumulates in the nucleus and negatively affects numerous cellular functions. Correction of the splicing defect in HGPS patient cells using a targeted oligonucleotide (exo11) leads to reversal of the cellular disease phenotypes. To identify small molecule modulators of aberrant LMNA splicing, a homogenous assay was constructed in HeLa cells that used a GFP containing minigene to report on correction of aberrant splicing in lamin A and a RFP (DsRed2) to report on cell viability, uniformity and nonspecific effects on the assay signal. This assay was adapted to laser-scanning microplate cytometry (Acumen, TTP Labtech) where miniaturization of the assay to a 1,536-well plate format was possible. Select compounds active in the primary screen (AID 1487) were chosen for confirmation based on potency, efficacy, SAR and activity in other assays in PubChem and at NCGC. References: Bowen, W. P.; Wylie, P. G. Application of Laser-Scanning Fluorescence Microplate Cytometry in High Content Screening. Assay Drug Dev Technol 2006;4:209-221. Scaffidi P, Misteli T. Reversal of the cellular phenotype in the premature aging disease Hutchinson-Gilford progeria syndrome. Nat. Med. 2005;11:440-445.
NCGC Assay Protocol Summary: Reagents/Controls: Stable clones expressing DsRed2 and lamin A-EGFP were generated by Cell and Molecular Technologies in S3 HeLa cells. HeLa cells were prepared for the assay when they were 70-90% confluent. The cells were counted and resuspended in Opti-MEM I (no phenol red; Gibco), 2% FBS, 1% penicillin/ streptomycin (Gibco) at concentration of 120 cells/uL concentration. The suspension was passed through a Falcon basket filter with pore size 40um (Beckton Dickson). Control titrations: column […] 1536-well plate contained a sixteen point titration (1:2 dilutions) in duplicate of ancitabine (Sigma: A8598) beginning at 40 uM final concentration. Column 2 contained a sixteen point titration (1:2 dilutions) of cycloheximide beginning at 1.4 mM final concentration. Column 3 contained ancitabine at 40 uM and column 4 contained was the vehicle control (0.5% DMSO final concentration). Assay Steps: 5 uL of HeLa cells were plated in Aurora LoBase black clear bottom (cyclic-olefin polymer) 1536-well plates at a final density of 600 cells/well. Controls and library compounds were added with a 1536-well pin array using the Kalypsys pin-tool. The plates were then incubated for 48 hrs in a cell-culture incubator (37 °C; 5% CO2, 98% humidity). Following incubation the plates were read on the Acumen Explorer using the 488 nm laser. Data was collected on objects between 10 and 100 um in size. Cell objects were defined by a 15 um width x 10 um depth filter. The ratio of the total object intensity in PMT1 (500-530 nm emission; GFP) over PMT3 (575-640 nm emission; RFP) was calculated for analysis. Keywords: NIH Roadmap, MLSCN, MLI, MLSMR, qHTS, NCGC, lamin A, Progeria, RNA splicing.

Question: For `COc1ccc(C=C(c2nc3ccccc3s2)c2nc3ccccc3s2)cc1O`, which “GFP activity change, negative = decrease” value is on record?
Answer: -13.6% (inactive)

Question: And the ratio activity?
Answer: -10.5%

Question: What about the RFP activity of the same compound?
Answer: -2.53%

Question: For `Cc1noc(C)c1-c1ccc2ncnc(NCc3ccc(C(C)(C)C)cc3)c2c1`, which “GFP activity change, negative = decrease” value is on record?
Answer: -6.32% (inactive)

Question: What about the ratio activity of the same compound?
Answer: -12.9%

Question: What about the RFP activity of the same compound?
Answer: -7.69%

Question: For `O=C(Nc1ccc(F)cc1)c1nc[nH]c1C(=O)Nc1ccccc1[N+](=O)[O-]`, which RFP activity is on record?
Answer: -25.1%

Question: And the ratio activity?
Answer: -10.8%

Question: What about the “GFP activity change, negative = decrease” value of the same compound?
Answer: -23.1% (inactive)

Question: Which results are given for `Cc1cccc(C)c1OC[C@H](C)N`?
Answer: ratio activity: -11.5%; RFP activity: -24.1%; GFP activity change, negative = decrease: -32.5% (inactive)

Question: Which ratio activity does the source give for `CC(C)(C)n1nnnc1C(c1ccc2ncccc2c1)N1CCSCC1` (configuration not stated) here?
Answer: -14.8%

Question: And the RFP activity?
Answer: -8.12%

Question: And the “GFP activity change, negative = decrease” value?
Answer: -12.4% (inactive)

Question: With `Cc1ccc(S(=O)(=O)N(CC(=O)Nc2ccccc2C(=O)O)c2cccc(Cl)c2C)cc1` as the compound, how does the ratio activity read?
Answer: -14.3%

Question: And the “GFP activity change, negative = decrease” value?
Answer: 7.34% (inactive)

Question: What about the RFP activity of the same compound?
Answer: 26.8%

Question: Which results are given for `Cc1noc(C)c1-c1ccc2ncnc(NCc3cccc(-c4ccccc4)c3)c2c1`?
Answer: GFP activity change, negative = decrease: 1.82% (inactive); ratio activity: -27.8%; RFP activity: 22.9%

Question: Which ratio activity does the source give for `CC(=O)c1c(C)[nH]c(C(=O)Nc2c(C)n(C)n(-c3ccccc3)c2=O)c1C` here?
Answer: -9.7%

Question: And the RFP activity?
Answer: 1.7%

Question: And the “GFP activity change, negative = decrease” value?
Answer: -2.29% (inactive)

Question: What does the source list for `C/C(=N\NC(=O)C(c1ccncc1)N1CCOCC1)c1ccc(Br)cc1` (configuration not stated)?
Answer: GFP activity change, negative = decrease: -10.9% (inactive); ratio activity: -18.1%; RFP activity: 7.84%

Question: Which RFP activity does the source give for `CC(=O)Nc1ccc(-c2csc(NC(=O)C3CCN(S(=O)(=O)c4cccs4)CC3)n2)cc1` here?
Answer: 16.5%

Question: And the “GFP activity change, negative = decrease” value?
Answer: -2.98% (inactive)

Question: What about the ratio activity of the same compound?
Answer: -13.5%

Question: For `Cc1nc2ccc(NC(=O)c3ccc(Cl)c(S(=O)(=O)N(C)c4ccccc4)c3)cc2s1`, which ratio activity is on record?
Answer: -11.5%

Question: What about the “GFP activity change, negative = decrease” value of the same compound?
Answer: -33.3% (inactive)

Question: And the RFP activity?
Answer: -26.7%

Question: Which ratio activity does the source give for `O=C(CCCN1CC=C(n2c(=O)[nH]c3ccccc32)CC1)c1ccc(F)cc1` here?
Answer: -13.7%

Question: What about the RFP activity of the same compound?
Answer: -6.45%

Question: And the “GFP activity change, negative = decrease” value?
Answer: -20.4% (inactive)

Question: With `O=C(c1ccc(Cl)c(Cl)c1)N1CCC(=O)N(C(COCc2cccc(C(F)(F)F)c2)Cc2ccccc2)CC1` (configuration not stated) as the compound, how does the RFP activity read?
Answer: 13.3%

Question: And the ratio activity?
Answer: -24.5%

Question: What about the “GFP activity change, negative = decrease” value of the same compound?
Answer: -32.8% (inactive)

Question: With `O=C(COc1ccc(Br)cc1)NNC(=S)NC(=O)c1ccccc1[N+](=O)[O-]` as the compound, how does the “GFP activity change, negative = decrease” value read?
Answer: -24.3% (inactive)

Question: And the RFP activity?
Answer: 11.7%

Question: And the ratio activity?
Answer: -24.6%
